# Only some compounds are listed: those with a hit (about 7% of all), similar ones and a draw of the others.
# PLK1 PBD block = inhibitors of human PLK1 polo-box domain binding. P53350. Plk1 PBD binding of FITC phosphopeptide, fluorescence polarization. Potency, µM, most hits filed as inhibitors. hit rate 2.8% among 360,000; also: series mostly up to about 57 µM; nearly all actives have a fitted effect of over 65% in size
# BAZ2B inh = BAZ2B (human) inhibition. AlphaScreen BAZ2B-H3K14Ac peptide displacement. Q9UIF8. hit rate 4.4% among 360,000. Potency, µM (series often up to 114 µM), usual class: inhibitors; also: nearly all actives have a fitted effect of over 60% in size
#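 AlphaScreen displacement of biotin-H3(5-23)K14Ac peptide (50 nM final) from BAZ2B (50 nM final) in PBS pH 7.4, 0.01% Tween-20; complex preformed 30 min RT, then compounds (top 110 uM) 30 min RT, beads 20 min dark.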
# JMJD2A Tudor = inhibitors of human JMJD2A Tudor domain. AlphaScreen JMJD2A-Tudor / H3K4me3 peptide binding. Potency, µM (doses to about 114 µM), hits mostly inhibitors. hit rate 4.4% among 390,000; also: nearly all actives have a fitted effect of over 50% in size
# PI5P4K alpha inh = inhibitors of human PI5P4K alpha; hit rate 1.2% among 330,000; P48426; PI5P4Kalpha enzyme, ADP-Glo luminescence, 60 min; active compounds read low; max response, %; active = max response of -50% or lower; inconclusive = between -30% and -50%; inactive = -30% or higher; also: value at the top dose of about 77 µM
# Target sequence (P48426 whole entry, looked up): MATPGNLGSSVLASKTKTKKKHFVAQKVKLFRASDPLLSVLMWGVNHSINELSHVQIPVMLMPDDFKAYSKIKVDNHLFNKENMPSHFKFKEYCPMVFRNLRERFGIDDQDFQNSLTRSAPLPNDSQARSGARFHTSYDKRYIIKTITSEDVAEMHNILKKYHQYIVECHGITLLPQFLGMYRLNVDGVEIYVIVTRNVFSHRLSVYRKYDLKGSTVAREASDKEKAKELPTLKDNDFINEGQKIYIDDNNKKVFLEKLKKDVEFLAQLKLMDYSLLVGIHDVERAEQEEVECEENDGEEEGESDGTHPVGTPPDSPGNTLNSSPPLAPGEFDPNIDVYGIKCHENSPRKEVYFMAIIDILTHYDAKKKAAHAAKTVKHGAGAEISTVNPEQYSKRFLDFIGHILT
#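 Single end-point luminescence (ADP-Glo) quantified ADP from PI5P4Kalpha turnover; ATP 5 microM final, 1 h at RT, 0.1% CHAPS and 0.28 mM EGTA in HEPES pH 7.4.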
# KAT2A inh = inhibitors of human GCN5L2 histone acetyltransferase; Potency, µM (top dose mostly 58.9 µM), actives largely listed as inhibitors; hit rate 0.21% among 390,000; Q92830; GCN5L2 HAT assay, ThioGlo1 CoA-SH fluorescence
#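 Fluorescence readout, Ex340nm/Em540nm: ThioGlo1 (50uM final) reacts with free CoA thiol released as 20nM GCN5L2 acetylates H3(1-25) peptide (75uM) using acetyl-CoA (70uM). Compound and enzyme sat 15 min beforehand; 20 min room-temperature reaction.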
# HP1b binding inh = inhibitors of HP1-beta chromodomain binding to methylated histone tails | P83916 | AlphaScreen HP1-beta / biotin-H3K9me3 peptide binding | Potency, µM (doses to about 114 µM), usual class: inhibitors | hit rate 0.56% among 390,000; also: nearly all actives have a fitted effect of over 70% in size
# Target sequence (P83916 whole entry, looked up): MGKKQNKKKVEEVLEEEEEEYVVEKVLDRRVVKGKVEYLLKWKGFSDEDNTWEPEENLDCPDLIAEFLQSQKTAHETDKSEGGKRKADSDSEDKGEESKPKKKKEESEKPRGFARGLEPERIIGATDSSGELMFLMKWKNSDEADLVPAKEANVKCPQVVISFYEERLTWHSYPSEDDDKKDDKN
#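 HP1-beta protein (50 nM final) preincubated 30 min at room temperature with biotinylated H3(1-18)K9me3 peptide (50 nM) in PBS pH 7.4, 0.01% Tween-20, then compound added for 30 min. AlphaScreen streptavidin donor/nickel chelate acceptor beads (10 ug/mL final), 30 min dark, luminescence read.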
# TbPYK confirm = confirmation of Trypanosoma brucei pyruvate kinase inhibitors; shares compounds with PLK1 PBD block; recombinant TbPYK, Kinase-Glo ATP luminescence; AID 720569; Potency, µM (doses to about 76.9 µM), most hits filed as inhibitors; hit rate 67% among 890; also: nearly all actives have a fitted effect of over 70% in size
# TbPYK ADP-Glo = inhibits T. brucei pyruvate kinase in orthogonal ADP-Glo assay; shares compounds with PLK1 PBD block; recombinant TbPYK, ADP-Glo luminescence, 60 min; Potency, µM (top dose mostly 76.9 µM), hits mostly inhibitors; hit rate 62% among 890; AID 720584; also: nearly all actives have a fitted effect of over 75% in size
# Hits are given with their value; i = inactive; ? = inconclusive; nt = not tested or not shown; [ ] = another dose, or the depositor's remark. Unless noted, calls follow the shape of the dose curve; as a rule, active = well fitted curve in the direction sought with a large enough effect; inconclusive = small, poorly fitted or top-dose-only effect, or another doubt; inactive = no such curve, though single readings can be large; an effect the other way counts as inactive or inconclusive.
SMILES,PLK1 PBD block,BAZ2B inh,JMJD2A Tudor,PI5P4K alpha inh,KAT2A inh,HP1b binding inh,TbPYK confirm,TbPYK ADP-Glo
Cc1ccc(Sc2ccccc2CN(C)C)c(N)c1,nt,nt,nt,nt,i,nt,nt,nt
CCCn1c(=O)sc2cc(NC(=O)c3ccc(OC)c(Br)c3)ccc21,nt,i,i,nt,i,i,nt,nt
S=c1nc2ccccc2c2nc(-c3ccccc3)[nH]n12,?,i,i,i,i,i,nt,nt
S=C(c1ccc(-c2ccc(Cl)cc2Cl)o1)N1CCCC1,?,i,50µM,i,i,?,?,?
CCOc1cc2c(c3c1C(c1ccccc1)N(S(=O)(=O)c1ccc(C)cc1)C3)C(=O)C=CC2=O (centres undefined),?,nt,nt,-85,nt,nt,1.6µM,2.8µM
CCOC(=O)C1CCCN(C(=O)c2ccc(-c3ccc([N+](=O)[O-])cc3)o2)C1 (centres undefined),29.9µM,?,?,?,i,?,?,?
COc1ccc(NC(=O)CSc2nnc(-c3ccc(F)cc3)o2)cn1,i,i,i,i,i,i,nt,nt
O=C(O)c1cccc(N2C(=O)C=CC2=O)c1,11.9µM,nt,nt,?,nt,nt,25.1µM,35.5µM
C/C(=N/NC(=O)c1ccc(Cl)s1)c1cccnc1,i,i,i,i,?,i,nt,nt
CC1(C)CC(=O)C(C(c2ccco2)C2C(=O)CC(C)(C)CC2=O)C(=O)C1,6.7µM,i,?,i,i,i,11.2µM,?
COc1ccc(C(CC(=O)N2CCCC(C)C2)c2c(OC)cc(OC)c3ccc(=O)oc23)cc1 (centres undefined),i,i,i,i,?,i,nt,nt
O=c1cc(C(F)(F)F)[nH]c(=S)n1-c1ccccc1,?,i,79µM,i,i,?,14µM,11µM
COc1cc(C=C2C(=O)C=CC2=O)ccc1O,5.32µM,nt,nt,-103.6,nt,nt,1.12µM,1.12µM
Cc1ccc2nc3c(cc2c1)c(NC(=O)c1ccccn1)nn3CC(C)C,i,?,i,i,i,i,nt,nt
COc1cc(C2CC(=O)N(CC(=O)Nc3ccccc3F)c3ccccc3S2)cc(OC)c1OC (centres undefined),nt,i,i,nt,i,i,nt,nt
Cc1c([N+](=O)[O-])cc(N2C(=O)C=CC2=O)cc1[N+](=O)[O-],2.7µM,nt,22µM,-66,nt,35µM,4µM,7.9µM
Nc1c(C(=O)N2CCOCC2)sc2nc(N3CCOCC3)c3c(c12)CCCC3,27µM,i,?,i,i,i,7.9µM,14µM
CCN1/C(=C/c2ccc3ccccc3[n+]2CC)C=Cc2ccccc21,i,?,35.5µM,?,i[0.501 µM],17.8µM,11.2µM,?
CCn1c(=O)c(CCC(=O)N2CCN(c3ccccn3)CC2)c(C)c2c(C)nn(-c3cccc(C)c3)c21,i,?,i,i,i,i,nt,nt
CS(=O)(=O)/C=C/c1nc(Nc2cc(F)cc(F)c2)c2ncn(CC(F)F)c2n1,nt,nt,i,nt,nt,nt,nt,nt
Cc1cc(C)cc(N2C(=O)C=CC2=O)c1,3µM,nt,20µM,?,nt,13µM,10µM,14µM
CCN(CC)[C@@H](C)CN1c2ccccc2Sc2ccccc21,nt,nt,nt,nt,i,nt,nt,nt
Cc1ccc(-c2cc3c(n2-c2ccc(C)cc2)CC(C)(C)CC3=O)cc1,nt,i,?,nt,i,i,nt,nt
CCOC(=O)c1c(C)[nH]c(C)c1C(=O)COC(=O)CSc1ccc(C)cc1,i,nt,?,i,i,?,nt,nt
Cc1cc(/C=C(\C#N)c2nc3ccccc3[nH]2)c(C)n1C,i,i,i,i,i,i,nt,nt
SMILES,PLK1 PBD block,BAZ2B inh,JMJD2A Tudor,PI5P4K alpha inh,KAT2A inh,HP1b binding inh,TbPYK confirm,TbPYK ADP-Glo
Nc1c(C(=O)Nc2ccc(Cl)cc2)sc2nc(N3CCOCC3)c3c(c12)CCCC3,?,i,i,i,i,i,?,?
CN1CCN(C(=S)c2ccc(Br)cc2)CC1,4.2µM,i,i,i,i,i,7.1µM,7.9µM
Cc1c(C(=O)O)cccc1-c1ccc(/C=C2/NC(=O)N(c3ccccc3)C2=O)o1,i,i,i,i,i,i,nt,nt
COc1cccc(/C=C/C(=O)OC(C)C(=O)Nc2c(C)n(C)n(-c3ccccc3)c2=O)c1 (centres undefined),i,i,i,i,i,i,nt,nt
O=C1C=C(NCCc2cc(Br)c(O)c(Br)c2)C(=O)c2ncccc21,2.67µM,nt,28.2µM,-73.8,nt,31.6µM,11.2µM,15.8µM
COc1ccc(CCC(=O)NC2CC(=O)N(c3ccc(F)cc3)C2)cc1 (centres undefined),nt,i,i,nt,i,i,nt,nt
COC(=O)c1ccc2c(=O)n(CCO)c(=S)[nH]c2c1,i,i,?,nt,i,i,nt,nt
O=C(Cn1cc(C(=S)N2CCOCC2)c2ccccc21)N1CCOCC1,i,i,i,i,nt,i,nt,nt
COc1ccc(N=C(NN)c2ccc3ccccc3n2)cc1,11.9µM,?,i,i,i,i,12.6µM,?
CN(C)CCOC(=O)c1ccc2c(c1)S(=O)(=O)c1ccccc1C2=O,i,i,i,i,i,i,nt,nt
O=C(COC(=O)c1cncc(Br)c1)NC1CC1,i,i,i,nt,i,i,nt,nt
Oc1ccc(C(=S)N2CCN(Cc3ccccc3)CC2)cc1,2.7µM,i,?,?,i,?,16µM,32µM
COc1ccc(-c2ccc(C(=S)N3CCN(C(C)=O)CC3)o2)cc1,23.8µM,?,?,nt,i,?,22.4µM,31.6µM
Cc1ccc2nc(N(CCCN(C)C)C(=O)c3ccc4ncsc4c3)sc2c1,21.2µM,?,39.8µM,?,i,i,25.1µM,35.5µM
CC1=C/C(=C(\c2cc(C)c(O)c(Br)c2)c2ccccc2S(=O)(=O)O)C=C(Br)C1=O,i,20µM,?,-77.4,i,28.2µM,12.6µM,i
O=C(COC(=O)c1ccncc1)Nc1cc(S(=O)(=O)N2CCOCC2)ccc1Cl,i,i,i,i,i,i,nt,nt
COc1ccc(NC(=O)C2(C)CCN2Cc2ccc(C(C)C)cc2)cc1OC (centres undefined),i,nt,nt,i,nt,nt,nt,nt
O=C(O)CCSc1nc2ccccc2s1,?,i,i,nt,i,i,nt,nt
COc1ccccc1OCCCCn1c(C(C)O)nc2ccccc21 (centres undefined),i,i,i,i,i,i,nt,nt
CC(=O)c1cc(CN2CCN(Cc3ccc(C)cc3)C(CCO)C2)cs1 (centres undefined),i,i,i,i,i,i,nt,nt
O=C1C=CC(=O)N1c1ccc(-c2nc3ccccc3o2)cc1,8.44µM,nt,nt,-59.9,nt,nt,i,11.2µM
O=C(Cc1ccccc1)Nc1cccc(N2C(=O)C=CC2=O)c1,5.32µM,?,20µM,-52.2,?,?,5.62µM,8.91µM
CCCCC(=O)NC(c1cccs1)c1cc(Cl)c2cccnc2c1O (centres undefined),i,i,i,i,i,i,nt,nt

# Screening data deposited in PubChem BioAssay by National Center for Advancing Translational Sciences (NCATS).
